Among all 190,000 compounds or so, about 810 (0.43%) were called active. Many of the other results were omitted from the sample, so actives are more common in it than they were. Values without a mark were called inactive. Cut-off read from the data, not from the text of the source: active = inhibition above about 50%; inactive = the rest.

This assay deals with Mannose-6-phosphate isomerase (Homo sapiens) (UniProt P34949). The assay can be described thus: inhibitors of human PMI, primary screen, biochemical, fluorescence intensity, coupled assay (AID 1209).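 Note: plate controls were DMSO vehicle for no effect and wells lacking substrate for full effect.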 The settings on record: purified PMI enzyme, at 20 µM, stronger effect = higher value.
Sequence of Mannose-6-phosphate isomerase (Homo sapiens) (P34949 whole entry, looked up): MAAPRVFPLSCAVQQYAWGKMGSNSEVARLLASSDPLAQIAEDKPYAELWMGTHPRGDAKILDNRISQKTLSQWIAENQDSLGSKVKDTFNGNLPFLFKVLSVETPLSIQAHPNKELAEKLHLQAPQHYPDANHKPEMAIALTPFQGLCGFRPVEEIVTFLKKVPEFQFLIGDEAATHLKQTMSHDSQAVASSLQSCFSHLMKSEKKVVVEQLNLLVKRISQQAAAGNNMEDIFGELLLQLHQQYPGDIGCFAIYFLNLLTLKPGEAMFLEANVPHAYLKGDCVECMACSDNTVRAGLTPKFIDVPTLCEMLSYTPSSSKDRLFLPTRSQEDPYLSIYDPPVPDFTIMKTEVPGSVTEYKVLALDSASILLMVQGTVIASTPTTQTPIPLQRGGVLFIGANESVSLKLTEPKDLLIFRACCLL
For `CCOC(=O)C1C(=O)NC(SCC(=O)OC)=C(C#N)C1c1ccccc1OCC` (configuration not stated), the inhibition (usually the relative decrease from the control value, in per cent) is 14.3%. Consider `Cc1ccc[n+](CC(=O)c2ccc(NC(=O)c3ccccc3)cc2)c1`, for which the inhibition was -10.6%.

As to `CCOc1ccc(/C=N/n2cnnc2)cc1`, the inhibition is 84.4% (active).

As to `Oc1c(Cl)cc(Cl)c2c1NCCC2`, the inhibition is 61.2% (active). For `Cc1nc2ccccc2c(=O)n1/N=C/c1cn(-c2ccccc2)nc1-c1cccs1`, the inhibition was -10.8%. `CCCCc1nc2c(=O)[nH]c3ccccc3c2o1`: the inhibition was 0.8%. For `Cc1ccc(-n2c(N)c(C(=O)N3CCOCC3)sc2=S)cc1`, the inhibition was 36.2%. Regarding `O=C(CSc1ccccc1)Nc1nnc(COc2ccc(Cl)cc2)s1`, the inhibition is 71.7% (active). Regarding `C/C(=N/NC(=O)c1cc(O)c(O)c(O)c1)c1ccc([N+](=O)[O-])cc1`, the inhibition was 64.5% (active). For the molecule `CCNc1nc(N2CCOCC2)nc(N(c2ccccc2)c2ccccc2)n1`, the inhibition is 13%. Take `O=C(CCN1CCCC1Cc1ccccc1)c1ccc2c(c1)OCCO2` (configuration not stated): the inhibition was 50.8% (active). With `CCOC(=O)C1CCN(C(=O)c2c(-c3c(Cl)cccc3Cl)noc2C)CC1`, the inhibition is 9.4%. As for `CCC(=O)OCCNc1cc(SCCC(=O)OC)c2nonc2c1[N+](=O)[O-]`, the inhibition was 79.5% (active). Turning to `Oc1ccccc1C1=Nc2ncnn2C(c2ccccc2)C1` (configuration not stated), the inhibition was -40.5%.

In the case of `CCS(=O)(=O)c1ccc2oc(Nc3ccc(C(C)C)cc3)nc2c1`, the inhibition is 63.4% (active). For the molecule `CCOC(=O)c1[nH]c2ccc(OC)cc2c1NC(=O)/C=C/c1ccc2c(c1)OCO2`, the inhibition was -2.7%. The value for `Cc1cccc(C2(c3cccc(C)c3)CC2C(=O)NCC2CCCO2)c1` (configuration not stated) was -4.2%. Consider `CC(=O)SC(C[N+](=O)[O-])c1cn(C(C)=O)c2ccccc12` (configuration not stated), for which the inhibition was 63.1% (active). With `CN(C)/C=C(\C(=O)c1ccc(F)cc1F)c1nnnn1-c1ccccc1`, the inhibition was -3.7%. To `CC1=C/C(=N\OS(=O)(=O)c2ccccc2)C=CC1=O` belongs 96.1% (active).

On to `COCCNC(=O)/C(C#N)=C\c1ccc(CNS(=O)(=O)c2ccc(C)cc2)o1`, for which the inhibition is 6.2%.

Consider `CCOC(=O)c1cc(C(C)=O)c(=O)[nH]c1C`, for which the inhibition is 2.7%. The value for `CCn1ncc(C2=NOC(C(=O)Nc3cccc(O)c3)C2)c1C` (configuration not stated) was -18.7%. With `COc1ccc(CNC(=O)CCCNS(=O)(=O)c2cccc3nonc23)cc1`, the inhibition was 13%. With `COc1ccc(CC(=O)N2CCN(C(=O)Cc3ccc(OC)cc3)CC2)cc1`, the inhibition is 7.3%.

As to `O=C1c2ccccc2C(=O)N1Cc1nc2ccccc2o1`, the inhibition is -0.5%. For the molecule `CCCCNC(=S)Nc1cccc2cnccc12`, the inhibition was 5.6%. Turning to `CCOC(=O)CSc1nc2ccccc2c(=O)n1CC1COc2ccccc2O1` (configuration not stated), the inhibition is -3.8%. To `COc1ccc(N2C(=O)CSCC2=O)cc1OC` belongs 1.2%; to `Cc1ccc2c(c1)C(=O)CCN2`, -1.2%; to `COc1ccc(OCc2nnc(SCC(=O)O)n2N)cc1`, 4.6%. For `COc1ccc(/C=C(\CC(=O)O)c2nc3ccccc3o2)cc1`, the inhibition was -27.3%. With `CCOC(=O)c1sc(NC(=O)CSc2nnnn2-c2ccc(C)cc2)c(C(=O)OCC)c1C`, the inhibition is 12.2%. `Fc1ccc(NC(=S)Nc2nccs2)cc1`: the inhibition was 2.2%. For the molecule `O=C(CCN1CCC(c2ccccc2)C1)c1ccc2c(c1)OCCO2` (configuration not stated), the inhibition was 47.6%. `CCOC(=O)C1CCN(Cc2ccc(O)c3ncccc23)CC1`: the inhibition was 67% (active). For the molecule `CCS(=O)(=O)CCSc1nc2c(cc1C#N)CCCC2`, the inhibition is 5.3%. For the molecule `CC1CCc2c(nc3ncnn3c2N2CCN(c3ccccc3)CC2)C1` (configuration not stated), the inhibition was -7.9%. Regarding `CCCOc1ccc(CNC(=S)NCc2ccc(OC(C)C)cc2)cc1`, the inhibition was 6.1%.

For the molecule `Cc1ccccc1C(=O)c1c[nH]c(C(=O)N2CCN(c3ccccc3F)CC2)c1`, the inhibition was 7.5%. For `Cc1ccc(NC(=S)Nc2cccc3cnccc23)cc1`, the inhibition was 80.1% (active).

Regarding `Cc1ccc(N2C(=O)CC(SCC(=O)Nc3ccc(S(N)(=O)=O)cc3)C2=O)cc1` (configuration not stated), the inhibition was 16.8%. In the case of `Cc1ccc(OCc2n[nH]c(=S)n2N)cc1C`, the inhibition is 1.5%.

In the case of `C/C(=N\NC(N)=S)C1C2C3CC4C5CC(C42)C1C53` (configuration not stated), the inhibition was 0.3%. Take `C/C(=N\N=C(N)N)c1cccc(Cl)c1`: the inhibition was 11.7%. To `CCCOc1ccc(C(=O)CCN2CCN(C(=O)OCC)CC2)cc1` belongs -7.1%. As for `CCOC(=O)c1c(C)n(C)c2cc(OCCN(CC)CC)ccc12`, the inhibition is 10.9%. Regarding `CN1CCc2ccccc2C1C1CCNCC1` (configuration not stated), the inhibition is -2.5%. Consider `c1ccc(C2=Nn3c(nnc3-c3ccco3)SC2)cc1`, for which the inhibition was 75.6% (active).

As to `CC(=O)Nc1nc(SCc2ccc(Cl)cc2Cl)n[nH]1`, the inhibition was 2%. As for `CCOC(=O)CC(NC(=O)Cc1ccccc1)c1ccccc1Cl` (configuration not stated), the inhibition was 13.1%. Consider `CN(C)C(=O)CCSc1nnc(-c2ccncc2)o1`, for which the inhibition is -4.7%.

Regarding `CCOC(=O)c1cc(CC)sc1/N=C/c1c(O)ccc2ccccc12`, the inhibition was 37.2%. In the case of `COCCNC(=O)C(c1cccs1)N(C(=O)Cn1nnc2ccccc21)c1cccc(C(C)=O)c1` (configuration not stated), the inhibition was -2.6%. The value for `c1cc(-c2ccncc2)ccn1` was -8.5%; that for `Oc1ccc2ccccc2c1/C=N/n1cnnc1` was 15.7%; that for `CCCCOc1ccc(C(=O)N/N=C/c2ccc(OCCN3CCCCC3)c(OC)c2)cc1` was 5.7%. As for `COc1cc(C(=O)O/N=C2/C=C(C)C(=O)C=C2C)cc(OC)c1OC`, the inhibition was 29.1%. Turning to `O=C(Nc1cccn(Cc2cccc(F)c2)c1=O)NC1CCCCC1`, the inhibition is 14.9%.

With `O=C(Cc1csc(N2CCOCC2)n1)N/N=C/c1ccc(O)c(O)c1O`, the inhibition is 83.3% (active).

On to `CCOC(=O)c1c(C)oc2c1cc(O)c1ccccc12`, for which the inhibition was 13.4%. Consider `COc1ccc2ccccc2c1C1CC(=O)N2CN(Cc3ccco3)CSC2=C1C#N` (configuration not stated), for which the inhibition was 46.4%. Consider `COc1c(C(O)CC(C)C)ccc2c1C(=O)OCc1cc(C)cc(O)c1O2` (configuration not stated), for which the inhibition is 23.7%. For `O=C1c2ccccc2C(=O)N1CC1c2ccccc2CCN1S(=O)(=O)c1cnc[nH]1` (configuration not stated), the inhibition is 7.7%. On to `COc1cc(CNC(C)(C)CO)cc(Br)c1OCc1ccc(Cl)cc1`, for which the inhibition is 5.6%.

Consider `Cc1ccc(OC(=O)C(F)(F)F)c2c1NCCC2`, for which the inhibition is 16.6%. `C=CCNc1ccc(F)c(F)c1N1CCCCCC1=O`: the inhibition is 4.8%. `Cc1cc(=O)[nH]c(Nc2cccc(C(F)(F)F)c2)n1`: the inhibition was -10.3%.

As to `O=[N+]([O-])c1ccc(Sc2n[nH]c(-c3ccco3)n2)nc1`, the inhibition was 8.5%. As to `Cc1cc([N+](=O)[O-])nn1CCCC(=O)NCc1ccc(F)cc1`, the inhibition was -9.8%. Regarding `O=C(Nc1cc(S(=O)(=O)N2CCOCC2)ccc1N1CCCC1)c1ccc2c(c1)S(=O)(=O)c1ccccc1C2=O`, the inhibition is 61% (active). Regarding `COc1ccc(N=C2C(=O)Nc3ccccc32)cc1`, the inhibition is 12.5%. `CC1C(=O)Nc2ccccc2N1C(=O)C1CC1` (configuration not stated): the inhibition is -18%. To `Cc1nc(NC(=O)c2ccccc2)sc1-c1csc(Nc2ccc(Cl)cc2)n1` belongs 53.1% (active). Regarding `CCN(CCn1cccn1)C(=O)c1cc(COc2c(F)cccc2F)on1`, the inhibition is 5.3%. With `CCC(=O)Nc1ccc(OCc2nc3ccccc3s2)cc1`, the inhibition is 25%. The value for `CCCCNc1nc(=S)[nH]c2cc(OC)c(OC)cc12` was -4.5%. The value for `CC1=C(C)/C(=N\OS(=O)(=O)c2ccc(C)cc2)C=CC1=O` was 75.6% (active); that for `Cc1ccc2nc(SCC(=O)NC(=O)NCc3ccco3)[nH]c2c1` was 6.4%; that for `CCC(C)/C(C)=N/NC(=O)c1ccc(COc2ccc(Cl)c(C)c2)cc1` (configuration not stated) was 13.9%. For the molecule `CCOC(=O)C1CCCN(C(=O)Cn2nc(Cc3cccnc3)c3ccccc3c2=O)C1` (configuration not stated), the inhibition was 5.7%. For the molecule `COc1ccccc1-n1c(-c2ccc(NS(C)(=O)=O)cc2)n[nH]c1=S`, the inhibition is -0.6%. The value for `Cc1ccc(OCC(=O)NCc2ccccc2)c([N+](=O)[O-])n1` was 20.4%; that for `Oc1ccc(-c2cn3c(n2)SCC3)cc1` was -8.6%; that for `COc1cccc(CNCCN2CCOCC2)c1OC` was 0.5%. `O=[N+]([O-])c1cc(/C=N/NC(=S)Nc2ccccc2Cl)ccc1Cl`: the inhibition is -6.9%.

As for `CCOC(=O)c1c(N)sc(C(=O)Nc2ccccc2F)c1C`, the inhibition is 11.6%.

With `CC(C(=O)N1CCCCC1)n1sc2ccccc2c1=O` (configuration not stated), the inhibition is -2.6%. As to `S=C(Nc1ccc(Cl)cc1)Nc1ccc2cn[nH]c2c1`, the inhibition was 23.6%. Take `COc1cccc2c1C(=O)c1ccc3ccccc3c1C2=O`: the inhibition was -43.2%.

Regarding `COc1ccc(-c2ccc(C(=S)N3CCN(C(C)=O)CC3)o2)cc1`, the inhibition was 62% (active).

Take `COc1cc2cc(CN(CCc3cccc(C)c3)C(=S)NCCCN3CCOCC3)c(=O)[nH]c2cc1OC`: the inhibition is 10.1%. For `Cc1cc([N+](=O)[O-])nn1CCCC(=O)Nc1sc2c(c1C(N)=O)CCC(C)C2` (configuration not stated), the inhibition is 9.5%. Consider `Cc1ccc(N(C(=O)Cn2nnc3ccccc32)C(C(=O)NC2CCCCC2)c2cn(C)nc2C)cc1` (configuration not stated), for which the inhibition was -4.2%. As to `Clc1ccc2[nH]c3c(c2c1)CCc1cn[nH]c1-3`, the inhibition is 12.6%. As to `COC(=O)c1ccc2c(=O)n(-c3ccccc3F)c(=S)[nH]c2c1`, the inhibition was -15.3%. `O=C(Cc1csc(NC(=O)c2ccc(F)cc2)n1)NO`: the inhibition was 0.3%.
